The results in this text go back to PubChem BioAssay (Tox21).

Several values for one entry are separate records, joined by “and”; a condition that tells them apart may be missing. Equal entries are not always repeated. Inconclusive results are not listed. Activity calls are given as the source filed them. Calls come from the whole dose curve; as a rule, active = well fitted curve in the direction sought with a large enough effect in the repeat runs; inconclusive = weak or mixed curves; inactive = no such curve, though single readings can be large; an effect the other way counts as inactive or inconclusive.

Assay [1] deals with Cytochrome P450 2C19 (Homo sapiens) (UniProt P33261). Put plainly: Cytochrome P450 Family 2 Subfamily C Member 19 (CYP2C19) small molecule antagonists: luciferase reporter qHTS assay (AID 1671197). Note: nearly all actives have a fitted effect of over 65% in size. Note: potency is the fitted concentration of half-maximal effect. In a few lines: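 Quantitative high-throughput screen of the Tox21 library using CYP2C19 with proluciferin substrate. Reaction: NADPH regeneration, 37C, 1 h, after 10 min compound preincubation at room temperature. Readout: luminescence.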
Sequence of Cytochrome P450 2C19 (Homo sapiens) (P33261 whole entry, looked up): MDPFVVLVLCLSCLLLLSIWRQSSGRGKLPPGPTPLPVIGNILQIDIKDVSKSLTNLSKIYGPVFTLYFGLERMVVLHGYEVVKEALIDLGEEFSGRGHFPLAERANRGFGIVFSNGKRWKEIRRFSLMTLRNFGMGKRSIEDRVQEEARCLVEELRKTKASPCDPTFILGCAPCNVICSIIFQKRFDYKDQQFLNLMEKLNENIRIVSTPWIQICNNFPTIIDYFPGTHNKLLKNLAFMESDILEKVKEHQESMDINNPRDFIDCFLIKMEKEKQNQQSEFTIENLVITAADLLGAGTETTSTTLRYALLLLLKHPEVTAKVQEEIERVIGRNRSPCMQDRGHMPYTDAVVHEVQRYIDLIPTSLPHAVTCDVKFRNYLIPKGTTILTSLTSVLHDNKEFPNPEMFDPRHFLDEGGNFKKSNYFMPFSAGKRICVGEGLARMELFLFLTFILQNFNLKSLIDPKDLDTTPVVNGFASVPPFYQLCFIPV
For orientation: In a reporter assay the amount or activity of a reporter protein is the signal.

Assay [2] deals with Cytochrome P450 2C9 (Homo sapiens) (UniProt P11712). Put plainly: Cytochrome P450 Family 2 Subfamily C Member 9 (CYP2C9) small molecule antagonists: luciferase reporter qHTS assay (AID 1671198). Note: nearly all actives have a fitted effect of over 50% in size. Note: potency is the fitted concentration of half-maximal effect. In a few lines:
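P450-Glo proluciferin substrate with CYP2C9 enzyme; 10 min RT preincubation, then NADPH regeneration 1 h at 37C; luciferin detection reagent 20 min RT, luminescence in relative luminescence units.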

Assay [3] deals with Cytochrome P450 1A2 (Homo sapiens) (UniProt P05177). Put plainly: Cytochrome P450 Family 1 Subfamily A Member 2 (CYP1A2) small molecule antagonists: luciferase reporter qHTS assay (AID 1671199). Note: nearly all actives have a fitted effect of over 50% in size. Note: potency is the fitted concentration of half-maximal effect. The method in brief: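 Inhibition of CYP1A2 conversion of proluciferin to luciferin, detected by luminescence. Reaction run 1 h at room temperature with NADPH regeneration after brief compound preincubation.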
Sequence of Cytochrome P450 1A2 (Homo sapiens) (P05177 whole entry, looked up): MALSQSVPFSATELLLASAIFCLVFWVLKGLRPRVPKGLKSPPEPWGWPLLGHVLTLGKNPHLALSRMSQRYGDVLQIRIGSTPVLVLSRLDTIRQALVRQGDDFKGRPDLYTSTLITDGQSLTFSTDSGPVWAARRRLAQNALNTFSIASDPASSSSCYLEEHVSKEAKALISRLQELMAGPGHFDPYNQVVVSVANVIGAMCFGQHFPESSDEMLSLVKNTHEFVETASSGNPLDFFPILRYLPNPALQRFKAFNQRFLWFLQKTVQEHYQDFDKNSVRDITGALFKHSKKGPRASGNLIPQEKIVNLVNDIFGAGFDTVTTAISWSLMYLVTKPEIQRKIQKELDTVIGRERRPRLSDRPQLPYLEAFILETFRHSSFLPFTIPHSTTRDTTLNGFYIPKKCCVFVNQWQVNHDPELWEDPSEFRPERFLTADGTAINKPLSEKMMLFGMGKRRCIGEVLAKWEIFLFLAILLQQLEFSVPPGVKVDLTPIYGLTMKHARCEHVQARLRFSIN

For assay [4], the target named is Voltage-gated inwardly rectifying potassium channel KCNH2 (Homo sapiens) (UniProt Q12809). The experiment in a line: Human Ether-a-go-go-Related Gene (hERG) channel small molecule antagonists: fluorescence cell-based qHTS assay (AID 1671200). Note: nearly all actives have a fitted effect of over 50% in size. Note: potency is the fitted concentration of half-maximal effect. In a few lines: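 First, 1000 cells per well are seeded and cultured overnight at 37 C. Next, FluxOR II dye is loaded for 1 h at room temperature, protected from light. After 10 more minutes, stimulus is added and fluorescence is read.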
Sequence of Voltage-gated inwardly rectifying potassium channel KCNH2 (Homo sapiens) (Q12809 whole entry, looked up): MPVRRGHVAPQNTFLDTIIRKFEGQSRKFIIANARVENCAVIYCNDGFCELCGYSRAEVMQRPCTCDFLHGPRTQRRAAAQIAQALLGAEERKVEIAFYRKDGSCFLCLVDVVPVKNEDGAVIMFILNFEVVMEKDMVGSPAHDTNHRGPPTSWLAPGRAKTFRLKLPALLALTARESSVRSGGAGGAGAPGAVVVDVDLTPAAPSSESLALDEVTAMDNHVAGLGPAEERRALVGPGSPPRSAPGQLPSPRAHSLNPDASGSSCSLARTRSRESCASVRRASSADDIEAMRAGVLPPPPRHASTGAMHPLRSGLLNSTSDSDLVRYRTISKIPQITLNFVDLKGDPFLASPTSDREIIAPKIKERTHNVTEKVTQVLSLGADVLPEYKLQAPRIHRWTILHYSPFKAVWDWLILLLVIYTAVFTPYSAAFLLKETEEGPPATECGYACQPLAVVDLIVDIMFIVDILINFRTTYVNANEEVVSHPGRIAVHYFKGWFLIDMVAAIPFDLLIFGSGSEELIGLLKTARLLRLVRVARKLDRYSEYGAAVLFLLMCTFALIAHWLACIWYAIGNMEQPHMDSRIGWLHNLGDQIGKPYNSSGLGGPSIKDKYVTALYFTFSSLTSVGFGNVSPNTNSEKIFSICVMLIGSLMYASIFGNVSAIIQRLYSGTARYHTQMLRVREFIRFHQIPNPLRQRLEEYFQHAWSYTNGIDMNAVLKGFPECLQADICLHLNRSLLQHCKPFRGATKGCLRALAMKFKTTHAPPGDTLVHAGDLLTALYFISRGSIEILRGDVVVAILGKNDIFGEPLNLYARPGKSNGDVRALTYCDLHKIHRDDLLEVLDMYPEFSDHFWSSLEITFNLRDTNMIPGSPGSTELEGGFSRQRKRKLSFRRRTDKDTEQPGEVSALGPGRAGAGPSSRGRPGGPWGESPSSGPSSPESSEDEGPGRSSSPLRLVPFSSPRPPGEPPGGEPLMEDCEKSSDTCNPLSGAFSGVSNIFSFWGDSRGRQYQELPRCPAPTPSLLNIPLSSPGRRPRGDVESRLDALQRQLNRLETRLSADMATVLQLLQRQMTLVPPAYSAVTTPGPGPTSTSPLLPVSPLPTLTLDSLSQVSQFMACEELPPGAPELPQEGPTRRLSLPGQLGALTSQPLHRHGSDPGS
On the technique in general: Block of hERG is tested as a sign of cardiac risk.

For assay [5], the target named is Cytochrome P450 3A4 (Homo sapiens) (UniProt P08684). The experiment in a line: Cytochrome P450 Family 3 Subfamily A Member 4 (CYP3A4) small molecule antagonists: luciferase reporter qHTS assay (AID 1671201). Note: series mostly up to about 120 µM; nearly all actives have a fitted effect of over 50% in size. In a few lines: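 Enzyme and proluciferin substrate are mixed with test chemicals for 10 min, then NADPH regeneration system drives turnover for 1 h at room temperature. A detection reagent halts the reaction; luminescence after 20 min gives relative activity.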
Sequence of Cytochrome P450 3A4 (Homo sapiens) (P08684 whole entry, looked up): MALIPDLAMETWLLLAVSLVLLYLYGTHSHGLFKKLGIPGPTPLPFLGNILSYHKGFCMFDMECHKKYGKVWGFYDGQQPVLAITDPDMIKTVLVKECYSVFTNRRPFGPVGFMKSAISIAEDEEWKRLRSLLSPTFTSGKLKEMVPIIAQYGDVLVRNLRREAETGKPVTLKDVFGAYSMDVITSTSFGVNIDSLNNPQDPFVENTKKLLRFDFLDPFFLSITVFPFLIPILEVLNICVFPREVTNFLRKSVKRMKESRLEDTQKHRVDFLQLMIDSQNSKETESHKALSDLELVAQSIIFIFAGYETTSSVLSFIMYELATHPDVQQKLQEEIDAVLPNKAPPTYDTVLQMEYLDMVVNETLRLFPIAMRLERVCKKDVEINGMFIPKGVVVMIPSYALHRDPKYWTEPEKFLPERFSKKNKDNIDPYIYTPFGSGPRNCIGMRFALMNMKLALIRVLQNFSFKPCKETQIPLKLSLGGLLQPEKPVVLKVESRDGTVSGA

Sequence of Cytochrome P450 2C9 (Homo sapiens) (P11712 whole entry, looked up): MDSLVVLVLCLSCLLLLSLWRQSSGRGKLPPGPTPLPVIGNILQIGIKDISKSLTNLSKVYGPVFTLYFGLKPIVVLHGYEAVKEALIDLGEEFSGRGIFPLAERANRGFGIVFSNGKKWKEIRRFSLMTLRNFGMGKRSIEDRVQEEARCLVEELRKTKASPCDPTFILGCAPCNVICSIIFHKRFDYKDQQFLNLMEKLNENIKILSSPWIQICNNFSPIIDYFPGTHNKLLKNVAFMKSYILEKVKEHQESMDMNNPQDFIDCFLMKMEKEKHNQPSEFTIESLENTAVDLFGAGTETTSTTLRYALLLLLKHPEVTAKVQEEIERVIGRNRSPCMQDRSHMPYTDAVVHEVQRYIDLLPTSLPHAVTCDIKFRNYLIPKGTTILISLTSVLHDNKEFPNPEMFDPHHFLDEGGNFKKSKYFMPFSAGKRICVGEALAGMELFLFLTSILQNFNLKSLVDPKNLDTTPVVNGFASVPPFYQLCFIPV

`COc1cc(N)c(Cl)cc1C(=O)NC1CCN(CCCOc2ccc(F)cc2)CC1OC` (stereo unspecified): in assay [1], the Potency is 15.5 µM (active). The Potency result in assay [2] and in assay [3] was “inactive” throughout.

For `CCOc1ccccc1O[C@H](c1ccccc1)[C@H]1CNCCO1`, the Potency result in assay [1], in assay [2], in assay [3] and in assay [4] was “inactive” in each case.

In the case of `COc1ccccc1NC(=O)c1cc2ccccc2cc1O`, the Potency in assay [1] is 11.2 µM (active); in assay [2] it was 22.4 µM (active); in assay [3], 1.78 µM (active). Besides, in assay [4], the Potency entry is “inactive”.

In the case of `O=C(Nc1cccc2c(=O)cc(-c3nn[nH]n3)oc12)c1ccc(OCCCCc2ccccc2)cc1`, the Potency result in assay [1], in assay [3] and in assay [4] was “inactive” in each case. Besides, in assay [2], the Potency was 7.76 µM (active).

Take `Oc1ccc(Cl)c2cccnc12`: the Potency entry in assay [1], in assay [2], in assay [3], in assay [4] and in assay [5] was “inactive” throughout.

`CC1(C)[C@H](C(=O)O)N2C(=O)C[C@H]2S1(=O)=O`: the Potency in assay [1] is 30.9 µM (active). The Potency result in assay [2], in assay [3] and in assay [4] was “inactive” each time.

Turning to `CC(CO)CO`, the Potency result in assay [1], in assay [2], in assay [3] and in assay [4] was “inactive” each time.

For the molecule `CC(C)Nc1cccnc1N1CCN(C(=O)c2cc3cc(NS(C)(=O)=O)ccc3[nH]2)CC1`, the Potency in assay [1] is 9.77 µM (active); in assay [2], 2.75 µM (active); in assay [4], 9.52 µM (active). Besides, the Potency result in assay [3] is “inactive”.

For `CN(C)CCC=C1c2ccccc2C=Cc2ccccc21`, the Potency result in assay [1], in assay [2] and in assay [3] was “inactive” each time.

With `CCC(OCCCOC)OC(C)=O` (stereo unspecified), the Potency entry in assay [1], in assay [2] and in assay [4] was “inactive” each time. Also, the Potency in assay [3] was 36.4 µM (active).

`C=C/C(C)=C/C/C=C(\C)CCC=C(C)C`: the Potency in assay [1] and in assay [2] was 31.7 µM (active) in each case. Further, the Potency result in assay [3] and in assay [4] was “inactive” throughout.

As to `C[C@]12CC[C@@H]3c4ccc(O)cc4CC[C@H]3[C@@H]1CC[C@@H]2OC(=O)CCC1CCCC1`, the Potency in assay [1] is 14.2 µM (active); in assay [2], 17.8 µM (active) and 17.4 µM (active); in assay [3] it was 17.8 µM (active). The Potency entry in assay [4] and in assay [5] was “inactive” throughout.

Take `CC(C)=CCC/C(C)=C/CC/C(C)=C/CCC(=O)OC/C=C(\C)CCC=C(C)C`: the Potency result in assay [1], in assay [2], in assay [3] and in assay [4] was “inactive” throughout.

`Cc1ccc(OC(=O)c2ccccc2O)cc1`: the Potency result in assay [1] is “inactive”. In addition, the Potency in assay [2] and in assay [3] was 35.6 µM (active) each time.

As for `CC(=O)Nc1cc(S(=O)(=O)O)cc2cc(S(=O)(=O)O)c(N=Nc3ccccc3)c(O)c12`, the results for the Potency in assay [1], in assay [2] and in assay [3] were 39.9 µM (active), 35.6 µM (active) and 31.7 µM (active), respectively. The Potency result in assay [4] is “inactive”.

With `N#CCc1ccc(Cl)cc1Cl`, the Potency in assay [1] was 79.6 µM (active); in assay [3], 22.4 µM (active). Besides, the Potency result in assay [2], in assay [4] and in assay [5] was “inactive” each time.

Take `CN1CCCC(CC2c3ccccc3Sc3ccccc32)C1` (stereo unspecified): the Potency in assay [1] was 7.76 µM (active); in assay [4], 4.77 µM (active). The Potency entry in assay [2], in assay [3] and in assay [5] was “inactive” each time.

In the case of `c1cc(N(CC2CO2)CC2CO2)ccc1Cc1ccc(N(CC2CO2)CC2CO2)cc1` (stereo unspecified), the Potency in assay [1] is 63.3 µM (active); in assay [2], 17.8 µM (active). For the same molecule, the Potency entry in assay [3] and in assay [4] was “inactive” throughout.

On to `CCCC(C(=O)OCCN(CC)CC)(c1ccccc1)c1ccccc1`, for which the figures for the Potency in assay [1], in assay [2] and in assay [4] were 21.9 µM (active), 13.8 µM (active) and 8.49 µM (active), respectively. The Potency entry in assay [3] is “inactive”.

Consider `c1csc(SSc2cccs2)c1`, for which the Potency in assay [1] is 5.03 µM (active); in assay [2] it was 5.03 µM (active); in assay [3], 31.7 µM (active). Moreover, the Potency result in assay [4] was “inactive”.

For the molecule `Cc1cc2c(OCC(CNC(C)(C)C)OC(=O)c3ccccc3)cccc2[nH]1` (stereo unspecified), the Potency is 38.9 µM (active) in assay [1] and 7.76 µM (active) in assay [2]. Moreover, in assay [3], the Potency result is “inactive”.

On to `NC1[C@H]2CN(c3nc4c(cc3F)c(=O)c(C(=O)O)cn4-c3ccc(F)cc3F)C[C@@H]12` (stereo partly specified), for which the Potency entry in assay [1], in assay [2], in assay [3] and in assay [4] was “inactive” throughout.

Regarding `COc1cc(C(=O)NCCCCCC(=O)O)cc(OC)c1OC`, the Potency result in assay [1], in assay [2], in assay [3] and in assay [4] was “inactive” in each case.

Take `CCCCN(CCN(CCCC)C(=O)N1CCOCC1)C(=O)N1CCOCC1`: the Potency result in assay [1], in assay [2], in assay [3] and in assay [4] was “inactive” in each case.

For the molecule `O=C1NCCN1CCO`, the Potency result in assay [1], in assay [2], in assay [3], in assay [4] and in assay [5] was “inactive” each time.

Take `Cc1cccc(O)c1N`: the Potency in assay [1] is 40.3 µM (active); in assay [2], 32 µM (active); in assay [3] it was 10.1 µM (active). In assay [4], the Potency result was “inactive”.

In the case of `CC(C)=CCC/C(C)=C/CC/C(C)=C/C(=O)OCC(=O)[C@@]1(O)CC[C@H]2[C@@H]3CCC4=CC(=O)C=C[C@]4(C)[C@H]3[C@@H](O)C[C@@]21C`, the Potency in assay [1] is 7.76 µM (active); in assay [2], 3.89 µM (active). Moreover, the Potency result in assay [3] and in assay [4] was “inactive” in each case.

In the case of `C[C@@H](O)[C@H]1C(=O)N2C(C(=O)O)=C([C@H]3CCCO3)S[C@H]12`, the Potency result in assay [1], in assay [2], in assay [3] and in assay [4] was “inactive” each time.

`CCOC(=O)c1ccc(C#Cc2ccc3c(c2)C(C)(C)CCS3)nc1`: the Potency result in assay [1], in assay [2] and in assay [3] was “inactive” throughout.

Turning to `CC(=O)OCC(=O)NCCCOc1cccc(CN2CCCCC2)c1`, the Potency entry in assay [1], in assay [2], in assay [3], in assay [4] and in assay [5] was “inactive” each time.

Regarding `CCOc1ccc(Cc2nccc3cc(OCC)c(OCC)cc23)cc1OCC`, the Potency was 7.76 µM (active) in assay [1] and 4.9 µM (active) in assay [2]. For the same molecule, in assay [3], the Potency result was “inactive”.

As to `CC(C)(c1ccccc1)c1ccccc1`, the Potency entry in assay [1] and in assay [2] was “inactive” in each case.

As to `O=c1[nH]c2ccc(Cl)cc2o1`, the results for the Potency in assay [1] and in assay [3] were 79.6 µM (active) and 10 µM (active), respectively. In addition, the Potency result in assay [2] and in assay [4] was “inactive” each time.

On to `O=[N+]([O-])c1ccc(O/N=C/c2cc(Br)c(O)c(Br)c2)c([N+](=O)[O-])c1`, for which the results for the Potency in assay [1] and in assay [2] were 79.3 µM (active) and 9.98 µM (active), respectively. Also, the Potency result in assay [3], in assay [4] and in assay [5] was “inactive” throughout.

As to `COC(=O)C1=C(C)NC(C)=C(C(=O)O[C@@H]2CCCN(Cc3ccccc3)C2)[C@@H]1c1cccc([N+](=O)[O-])c1`, the Potency is 4.9 µM (active) in assay [1] and 0.871 µM (active) in assay [2].

On to `CC(=O)c1cc2ccccc2s1`, for which the Potency entry in assay [1], in assay [2] and in assay [4] was “inactive” throughout. Further, in assay [3], the Potency was 6.92 µM (active).
